Results from PubChem BioAssay (Tox21).
Values joined by “and” are separate entries in the source; they are usually repeats but may differ in a detail not shown here. Equal values may be shown once. Results filed as inconclusive are left out. Entries that show only a call come without a potency. Some compounds were tested as several samples or in several runs, with calls that do not always agree. Active and inactive are the calls of the source. Unless noted, calls follow the shape of the dose curve; as a rule, active = well fitted curve in the direction sought with a large enough effect in the repeat runs; inconclusive = weak or mixed curves; inactive = flat fitted curve, though single readings scatter.

Experiments:
[1] = qHTS assay to test for compound auto fluorescence at 535 nm (green) in HEK293 cells (AID 720680)
[2] = qHTS assay to test for compound auto fluorescence at 460 nm (blue) in HEK293 cell free culture (AID 720681)
How it was run: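 Compounds were added to cell-free DMEM with 10% FBS and fluorescence read directly. The blue channel used 405 nm excitation and 460 nm emission, with triamterene as the reference fluorophore.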

[3] = qHTS assay to test for compound auto fluorescence at 535 nm (green) in HEK293 cell free culture (AID 720682)
How it was run: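 Intrinsic compound fluorescence is measured in culture medium containing 10% FBS, with excitation at 485 nm and detection at 535 nm, referenced to fluorescein.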

[4] = qHTS assay to test for compound auto fluorescence at 590 nm (red) in HEK293 cell free culture (AID 720683)
How it was run: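 Cell-free wells of DMEM with 10% FBS received compound, and intrinsic fluorescence was read at excitation/emission 540/590 nm. Values expressed as equivalence to Rose Bengal sodium.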

[5] = qHTS assay to test for compound auto fluorescence at 590 nm (red) in HepG2 cell free culture (AID 720684)
How it was run: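 Compounds are added to culture medium (MEM, 10% FBS) lacking cells, then fluorescence is read at excitation 540 nm, emission 590 nm, with Rose Bengal sodium as the equivalency standard.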

[6] = qHTS assay to test for compound auto fluorescence at 460 nm (blue) in HepG2 cell free culture (AID 720685)
How it was run: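 Compound (23 nL) or DMSO pinned into cell-free MEM with 10% FBS; blue fluorescence read at 405/460 nm excitation/emission, expressed as auto-fluorescence equivalency to triamterene.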

[7] = qHTS assay to test for compound auto fluorescence at 535 nm (green) in HepG2 cell free culture (AID 720686)
[8] = qHTS assay to test for compound auto fluorescence at 460 nm (blue) in HepG2 cells (AID 720687)
How it was run: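 HepG2 cells in MEM with 10% FBS, attached overnight at 37 C, were exposed to compound or DMSO for 1 hr at 37 C, 5% CO2. Blue fluorescence was read at 405/460 nm, with triamterene as reference fluorophore.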

[9] = target: Glucocorticoid receptor (Homo sapiens) (UniProt P04150); assay: qHTS assay to identify small molecule agonists of the glucocorticoid receptor (GR) signaling pathway (AID 720691; active = well fitted activation curve with a large enough effect in the signal ratio in the repeat runs, not every such curve was filed as active; the % refers to the signal ratio)
How it was run: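 GR-bla HeLa cells carrying a GRE-driven beta-lactamase reporter, exposed to compounds for 18 h at 37 C. Reporter activation read as fluorescence after 2 h with LiveBLAzer B/G FRET substrate at room temperature.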

[10] = target: Glucocorticoid receptor (Homo sapiens) (UniProt P04150); assay: qHTS assay to identify small molecule antagonists of the glucocorticoid receptor (GR) signaling pathway (AID 720692; active = well fitted inhibition curve with a large enough effect in the signal ratio in the repeat runs, not every such curve was filed as active; the % refers to the signal ratio; also: potency is read from the fitted curve at half-maximal effect)
How it was run: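 GR-bla HeLa cells carrying a GRE-driven beta-lactamase reporter received compound after 4 h plating, then dexamethasone (5 nM final). After 18 h at 37C, the FRET substrate was loaded for 2 h at room temperature and fluorescence read.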

Sequence of Glucocorticoid receptor (Homo sapiens) (P04150 whole entry, looked up): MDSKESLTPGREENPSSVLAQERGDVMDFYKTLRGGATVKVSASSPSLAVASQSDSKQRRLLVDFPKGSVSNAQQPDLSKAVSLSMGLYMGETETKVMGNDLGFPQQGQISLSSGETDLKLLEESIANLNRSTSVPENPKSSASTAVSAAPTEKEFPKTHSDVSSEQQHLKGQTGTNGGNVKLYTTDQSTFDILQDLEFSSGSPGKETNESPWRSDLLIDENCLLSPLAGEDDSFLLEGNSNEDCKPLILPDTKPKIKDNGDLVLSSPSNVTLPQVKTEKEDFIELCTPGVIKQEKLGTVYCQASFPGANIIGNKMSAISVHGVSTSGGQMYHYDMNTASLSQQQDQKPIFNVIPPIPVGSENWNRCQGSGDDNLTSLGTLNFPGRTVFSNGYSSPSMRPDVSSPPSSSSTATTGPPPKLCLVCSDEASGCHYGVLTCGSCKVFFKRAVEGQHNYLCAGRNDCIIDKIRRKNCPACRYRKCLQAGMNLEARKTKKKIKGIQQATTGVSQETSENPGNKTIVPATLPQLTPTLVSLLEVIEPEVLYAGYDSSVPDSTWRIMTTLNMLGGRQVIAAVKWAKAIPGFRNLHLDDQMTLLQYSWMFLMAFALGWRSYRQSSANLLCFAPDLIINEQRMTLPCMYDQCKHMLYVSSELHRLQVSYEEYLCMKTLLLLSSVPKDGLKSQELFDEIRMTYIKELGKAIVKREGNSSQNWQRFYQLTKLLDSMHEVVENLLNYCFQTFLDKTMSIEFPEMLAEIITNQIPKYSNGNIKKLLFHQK

Row | Compound | outcome [1] | outcome [2] | outcome [3] | outcome [4] | outcome [5] | outcome [6] | outcome [7] | outcome [8] | Potency [9] | Potency [10]
1 | CC(C)(OOC(C)(C)c1ccccc1)c1ccccc1 | inactive | inactive | inactive | inactive | inactive | inactive | inactive | inactive | inactive | inactive
2 | CCN(CC)C(=O)SCc1ccc(Cl)cc1 | inactive | inactive | inactive | inactive | inactive | inactive | inactive | inactive | inactive | inactive
3 | c1ccc(NNc2ccccc2)cc1 | inactive | inactive | inactive | inactive | inactive | inactive | inactive | inactive | inactive | inactive
4 | CC(C)N(C(=O)SCC(Cl)=C(Cl)Cl)C(C)C | inactive | inactive | inactive | inactive | inactive | inactive | inactive | inactive | inactive | inactive
5 | COP(=O)(OC)OC | inactive | inactive | inactive | inactive | inactive | inactive | inactive | – | inactive | inactive
6 | Cc1cccc(N)c1N | inactive | inactive | inactive | inactive | inactive | inactive | inactive | – | inactive | inactive
7 | CCCCN(CCCC)N=O | inactive | inactive | inactive | inactive | inactive | inactive | inactive | – | inactive | inactive
8 | COC(=O)c1sccc1S(=O)(=O)NC(=O)Nc1nc(C)nc(OC)n1 | inactive | inactive | inactive | inactive | inactive | inactive | inactive | inactive | inactive | inactive
9 | N#CC(Br)Br | inactive | inactive | inactive | inactive | inactive | inactive | inactive | inactive | inactive | inactive
10 | CCOc1cc(C=O)ccc1O | inactive | inactive | inactive | inactive | inactive | inactive | inactive | – | inactive | inactive
11 | C=C(C)C(=O)OCC1CO1 (stereo not drawn) | inactive | inactive | inactive | inactive | inactive | inactive | inactive | inactive | inactive | inactive
12 | CCOC(=O)C(C)OC(=O)c1cc(Oc2ccc(C(F)(F)F)cc2Cl)ccc1[N+](=O)[O-] (stereo not drawn) | inactive | inactive | inactive | inactive | inactive | inactive | inactive | inactive | inactive | inactive
13 | Clc1nc(Cl)nc(Cl)n1 | inactive | inactive | inactive | inactive | inactive | inactive | inactive | – | inactive | inactive
14 | CC(C)(c1cc(Cl)c(O)c(Cl)c1)c1cc(Cl)c(O)c(Cl)c1 | inactive | inactive | inactive | inactive | inactive | inactive | inactive | inactive | inactive | 12.3 µM (active) and 6.92 µM (active)
15 | C=C(C)[C@H]1Cc2c(ccc3c2O[C@@H]2COc4cc(OC)c(OC)cc4[C@@H]2C3=O)O1 | inactive | inactive | inactive | inactive | inactive | inactive | inactive | – | inactive | –
16 | O=C(CCl)c1ccccc1 | inactive | inactive | inactive | inactive | inactive | inactive | inactive | – | inactive | inactive and 54.9 µM (active)
17 | Cc1ccc(OP(=O)(Oc2ccc(C)cc2)Oc2ccc(C)cc2)cc1 | inactive | inactive | inactive | inactive | inactive | inactive | inactive | – | inactive | inactive
18 | CCOC(=S)S | inactive | inactive | inactive | – | inactive | inactive | inactive | – | – | –
19 | N#CCCCl | inactive | inactive | inactive | inactive | inactive | inactive | inactive | inactive | inactive | inactive

Row | Compound | outcome [1] | outcome [2] | outcome [3] | outcome [4] | outcome [5] | outcome [6] | outcome [7] | outcome [8] | Potency [9] | Potency [10]
20 | CN(C)c1ccc(C(=O)c2ccc(N(C)C)cc2)cc1 | inactive | – | inactive | inactive | inactive | – | inactive | – | inactive | –
21 | Oc1cc(Cl)ccc1Cl | inactive | inactive | inactive | – | inactive | inactive | inactive | inactive | inactive | inactive
22 | Cc1cc(C)cc(C)c1 | inactive | inactive | inactive | – | inactive | inactive | inactive | inactive | – | –
23 | COP(=S)(OC)Oc1cc(Cl)c(Cl)cc1Cl | inactive | inactive | inactive | – | inactive | inactive | inactive | inactive | inactive | inactive
24 | N[C@@H](Cc1ccc(N(CCCl)CCCl)cc1)C(=O)O | inactive | inactive | inactive | – | inactive | inactive | inactive | inactive | inactive | inactive
25 | CC(C)Oc1cc(-n2nc(C(C)(C)C)oc2=O)c(Cl)cc1Cl | inactive | inactive | inactive | – | inactive | inactive | inactive | – | inactive | –
26 | Oc1c(Cl)c(Cl)c(Cl)c(Cl)c1Cl | inactive | inactive | inactive | – | inactive | inactive | inactive | inactive | inactive | –
27 | CC(O)CCO (stereo not drawn) | inactive | inactive | inactive | – | inactive | inactive | inactive | inactive | – | –
28 | CCN(CC)C(=O)/C(Cl)=C(\C)OP(=O)(OC)OC | inactive | inactive | inactive | – | inactive | inactive | inactive | – | inactive | inactive
29 | COc1ccc(C(CN(C)C)C2(O)CCCCC2)cc1 (stereo not drawn) | inactive | inactive | inactive | – | inactive | inactive | inactive | inactive | – | –
30 | Cc1cc(Cl)ccc1OCCCC(=O)O | inactive | inactive | inactive | – | inactive | inactive | inactive | – | inactive | inactive
31 | CCCCC(CC)COC(=O)c1ccc(C(=O)OCC(CC)CCCC)c(C(=O)OCC(CC)CCCC)c1 (stereo not drawn) | inactive | inactive | inactive | – | inactive | inactive | inactive | inactive | inactive | inactive
32 | CCCCCc1cc(O)cc(O)c1 | inactive | inactive | inactive | – | inactive | inactive | inactive | inactive | – | –
33 | CN(C)C(=O)Nc1ccc(Cl)cc1 | inactive | inactive | inactive | – | inactive | inactive | inactive | inactive | inactive | inactive
34 | CCOP(=S)(OCC)O/N=C(\C#N)c1ccccc1 | inactive | inactive | inactive | – | inactive | inactive | inactive | – | inactive | inactive
35 | NC(=S)Nc1ccccc1 | inactive | inactive | inactive | – | inactive | inactive | inactive | inactive | inactive | inactive
36 | c1nc[nH]n1 | inactive | inactive | inactive | – | inactive | inactive | inactive | inactive | inactive | inactive
37 | CCN(N=O)C(N)=O | inactive | inactive | inactive | – | inactive | inactive | inactive | inactive | inactive | –
38 | OCC(O)CO | – | – | – | – | – | – | – | – | inactive | inactive

Row | Compound | outcome [1] | outcome [2] | outcome [3] | outcome [4] | outcome [5] | outcome [6] | outcome [7] | outcome [8] | Potency [9] | Potency [10]
39 | Nc1ccc(-c2ccccc2)cc1 | inactive | inactive | inactive | – | inactive | inactive | inactive | inactive | – | –
40 | Cc1ccc(N)c(N)c1 | inactive | inactive | inactive | – | inactive | inactive | inactive | – | inactive | inactive
41 | CCCCN(CC)c1c([N+](=O)[O-])cc(C(F)(F)F)cc1[N+](=O)[O-] | inactive | inactive | inactive | – | inactive | inactive | inactive | inactive | inactive | inactive
42 | CCCCC(CC)COC(=O)Cl (stereo not drawn) | inactive | inactive | inactive | – | inactive | inactive | inactive | inactive | inactive | inactive
43 | O=C(O)CC[N+](=O)[O-] | inactive | inactive | inactive | – | inactive | inactive | inactive | inactive | inactive | inactive
44 | C=CCc1ccc(OC)cc1 | inactive | inactive | inactive | – | inactive | inactive | inactive | inactive | – | –
45 | C#CCOS(=O)OC1CCCCC1Oc1ccc(C(C)(C)C)cc1 (stereo not drawn) | inactive | inactive | inactive | – | inactive | inactive | inactive | inactive | inactive | 43.7 µM (active)
46 | CCCCNC(=O)n1c(NC(=O)OC)nc2ccccc21 | inactive | inactive | inactive | – | inactive | inactive | inactive | – | inactive | inactive
47 | O=[N+]([O-])c1c(Cl)c(Cl)c(Cl)c(Cl)c1Cl | inactive | inactive | inactive | – | inactive | inactive | inactive | inactive | inactive | 30.9 µM (active)
48 | CCC(CC)Nc1c([N+](=O)[O-])cc(C)c(C)c1[N+](=O)[O-] | inactive | inactive | inactive | – | inactive | inactive | inactive | – | inactive | inactive
49 | Oc1cc(Cl)c(Cl)cc1Cl | inactive | inactive | inactive | – | inactive | inactive | inactive | inactive | – | –
50 | C[C@]12CCC(=O)C(O)=C1CC[C@@H]1[C@@H]2CC[C@]2(C)C(=O)CC[C@@H]12 | inactive | inactive | inactive | – | inactive | inactive | inactive | – | inactive | inactive
51 | CC(C)C(=O)OCC(C)(C)C(OC(=O)C(C)C)C(C)C (stereo not drawn) | inactive | inactive | inactive | – | inactive | inactive | inactive | – | inactive | inactive
52 | CCc1cccc(CC)c1N(COC)C(=O)CCl | inactive | inactive | inactive | – | inactive | inactive | inactive | – | inactive | –
53 | CNC(=O)Oc1cccc2c1OC(C)(C)O2 | inactive | inactive | inactive | – | inactive | inactive | inactive | inactive | inactive | –
54 | COc1ccc(C=O)cc1 | inactive | inactive | inactive | – | inactive | inactive | inactive | – | inactive | inactive
55 | CCCCCCCCCCCOC(=O)c1ccccc1C(=O)OCCCCCCCCCCC | inactive | inactive | inactive | – | inactive | inactive | inactive | inactive | inactive | inactive
56 | N#Cc1cc(Br)c(O)c(Br)c1 | inactive | inactive | inactive | – | inactive | inactive | inactive | inactive | inactive | –
57 | CCOc1cc(Oc2ccc(C(F)(F)F)cc2Cl)ccc1[N+](=O)[O-] | inactive | inactive | inactive | – | inactive | inactive | inactive | inactive | inactive | inactive
